# Measurements as given in PubChem BioAssay (NCATS).
# Results filed as inconclusive are left out. Where a call stands in place of a potency, no number is given. The source made the active and inactive calls. Calls come from the whole dose curve; as a rule, active = well fitted cell-killing curve with a large enough effect; inconclusive = small, poorly fitted or top-dose-only effect; inactive = no such curve, though single readings can be large or run the other way.
# Assay: qHTS of pediatric cancer cell lines to identify multiple opportunities for drug repurposing: Primary screen for SK-N-SH cells (AID 1347098); note: nearly all actives have a fitted effect of over 65% in size
# Settings: SK-N-SH viability, CellTiter-Glo luminescence, 48 h; series mostly up to 57 µM
# Description: Drug repurposing or repositioning has been offered as a strategy for drug development in oncology programs. This approach has special potential for childhood cancers and other rare or orphan diseases, where the expected return on new drug development has been a disincentive to pharmaceuticals.
# In this project we exploit the poly-pharmacology of drugs to discover new indications via phenotypic screening of a panel of 19 well-characterized cell lines derived from solid tumors seen in children and adolescents. The goal is to identify approved drugs with previously unrecognized anticancer properties that has the potential to reveal new mechanisms and biological processes involved in carcinogenesis or drug resistance. We employed a titration-based paradigm (quantitative high-throughput screening or qHTS), where all compounds were tested at multiple concentrations for their effect on cell viability. Concentration-response curves (CRCs) were derived directly from the primary screen, and both potency and efficacy values were used to identify compounds with robust bioactivity profiles. We screened the NIH Chemical Genomics Center (NCGC) Pharmaceutical Collection (NPC) and Mechanism Interrogation Plate (MIPE) small molecule collections of approved and investigational compounds against these cell lines; and measured metabolically active cells after 48 hours of compound treatment as a proxy for cell viability.
# Assay Submitter: Nathalia J. Martinez, National Center for Advancing Translational Sciences, National Institutes of Health, Rockville, MD, USA; email: natalia.martinez@nih.gov
# [1] Shen, M et al. Quantitative high-throughput phenotypic screening of pediatric cancer cell lines identifies multiple opportunities for drug repurposing. Oncotarget 2017 Dec 19;9(4):4758-4772. PMID 29435139.
# The cells were obtained from University of North Carolina (UNC), Pediatric Preclinical Testing Program (PPT), and Coriell Institute (CI).
# qHTS cell viability assay:
# Cells were assayed in growth media at a density of 500-1,000 cells/well. Five microliters of cells were dispensed into 1,536-well, white, solid-bottom, TC-treated plates (Greiner Bio One) using a multidrop dispenser and incubated at 37 degrees C, 5% CO2, under a humidified atmosphere for 5 hours. Twenty-three nanoliters of compounds and controls (neutral control DMSO or positive control bortezomib at final concentration of 2.3 µM) were subsequently transferred by Kalypsys pintool. For primary screens, the MIPE collection was tested at 11-point dilutions (final concentrations range from 0.78 nM to 46 µM) and the NPC collection at 8-point dilutions (final concentrations range from 0.59 nM to 46 µM). Compounds tested in follow-up screens were assayed at 11-point dilutions. Cells were incubated for 48 hours, followed by addition of 3 µL of CellTiter-Glo (Promega). After a 15 min incubation at room temperature, samples were analyzed for luminescence intensity using a ViewLux High-throughput CCD imager equipped with clear filters.
# Potency is the fitted concentration of half-maximal effect.
row,Compound,Potency
1,NS(=O)(=O)c1ccc(Cl)c(S(N)(=O)=O)c1,inactive
2,CN1CCN(CCC(=O)N2c3ccccc3Sc3ccc(C(F)(F)F)cc32)CC1,9.7 µM (active)
3,CNCCCCOc1ccccc1Cc1ccccc1,24.4 µM (active)
4,Cc1cccc(C)c1NC(=O)CN1CCCCCC1,inactive
5,Cc1ccc(-c2ncc(Cl)cc2-c2ccc(S(C)(=O)=O)cc2)cn1,inactive
6,CN(CCCN1c2ccccc2CCc2ccccc21)CC(=O)c1ccc(Cl)cc1,inactive
7,COc1ccc(S(=O)(=O)N2c3ccc(Cl)cc3[C@@](O)(c3ccccc3Cl)[C@H]2C(=O)N2CCC[C@@H]2C(N)=O)cc1OC,inactive
8,CC(=O)O[C@]1(C(C)=O)CC[C@H]2[C@@H]3C=C(C)C4=CC(=O)CC[C@]4(C)[C@H]3CC[C@@]21C,inactive
9,CC(C(=O)O)c1cccc(Oc2ccccc2)c1 (stereo not given),inactive
10,CC(=O)O[C@]1(C(C)=O)CC[C@H]2[C@@H]3C=C(Cl)C4=CC(=O)CC[C@]4(C)[C@H]3CC[C@@]21C,inactive
11,O=C1[C@H](CC[C@H](O)c2ccc(F)cc2)[C@@H](c2ccc(O)cc2)N1c1ccc(F)cc1,inactive
12,CC(=O)NO,inactive
13,CCOC(=O)C(C#N)=C(c1ccccc1)c1ccccc1,inactive
14,COc1cc(C)nc(-n2nc(C)cc2OC)n1,inactive
15,Cc1ccccc1OCC(O)CO (stereo not given),inactive
16,COC(=O)C(c1ccccc1Cl)N1CCc2sccc2C1 (stereo not given),inactive
17,CCCCOC(=O)CC(CC(=O)OCCCC)(OC(C)=O)C(=O)OCCCC,inactive
18,CCC1Nc2cc(Cl)c(S(N)(=O)=O)cc2S(=O)(=O)N1 (stereo not given),inactive
19,CC(=O)Nc1ccc(CC(=O)O)cc1,inactive
20,OC(C#CCN1CCCC1)(c1ccccc1)c1ccccc1,inactive

row,Compound,Potency
1,O=C1c2cccc3c2[C@H](CCC3)CN1[C@@H]1CN2CCC1CC2,inactive
2,OC[C@H]1O[C@@H]2O[C@H]3[C@H](O)[C@@H](O)[C@@H](O[C@H]4[C@H](O)[C@@H](O)[C@@H](O[C@H]5[C@H](O)[C@@H](O)[C@@H](O[C@H]6[C@H](O)[C@@H](O)[C@@H](O[C@H]7[C@H](O)[C@@H](O)[C@@H](O[C@H]8[C@H](O)[C@@H](O)[C@@H](O[C@H]1[C@H](O)[C@H]2O)O[C@@H]8CO)O[C@@H]7CO)O[C@@H]6CO)O[C@@H]5CO)O[C@@H]4CO)O[C@@H]3CO,inactive
3,Oc1c(Cl)cc(Cl)c(Cl)c1Cc1c(O)c(Cl)cc(Cl)c1Cl,12.2 µM (active)
4,O=C1C(CCS(=O)c2ccccc2)C(=O)N(c2ccccc2)N1c1ccccc1 (stereo not given),inactive
5,CC1CCc2c(N3CCC(O)CC3)c(F)cc3c(=O)c(C(=O)O)cn1c23 (stereo not given),inactive
6,OC1C(O)C(O)C(O)C(O)C1O (stereo not given),inactive
7,CCCCCCCCCCCCCC(=O)OC(C)C,inactive
8,CCNC(=O)NCc1cccc(Cl)c1,inactive
9,CCCCCCCCOc1ccc(C(=O)c2ccccc2)c(O)c1,inactive
10,NC(N)=NN=C(/C=C/c1ccc([N+](=O)[O-])o1)/C=C/c1ccc([N+](=O)[O-])o1,3.86 µM (active)
11,CCC(C(=O)OCCOCCN(CC)CC)c1ccccc1 (stereo not given),inactive
12,NC(=O)C1(N2CCCCC2)CCN(CCCC(=O)c2ccc(F)cc2)CC1,inactive
13,Cc1ccc(S(=O)(=O)NC(=O)NC2CCCC2)cc1,inactive
14,NS(=O)(=O)c1cc2c(cc1Cl)NC(CC1CCCC1)NS2(=O)=O (stereo not given),inactive
15,CC(=O)Nc1ncc([N+](=O)[O-])s1,inactive
16,CCOC(=O)Nc1ccc2c(c1)N(C(=O)CCN1CCOCC1)c1ccccc1S2,inactive
17,CC(=O)NCCCCCC(=O)O,inactive
18,Nc1ccc(C(=O)NCC(=O)O)cc1,inactive
19,O=C(NCCc1c[nH]c2ccccc12)c1cccnc1,inactive
20,NS(=O)(=O)Cc1noc2ccccc12,inactive
